The full ranking holds about 33,000 sequences; the median of “E-score (-0.5 to 0.5)” is about -0.021, and the highest 2% start at about 0.32. For the sample, the highest values were picked, then their nearest neighbours and some sequences at random.
What follows are sequences tested against T1, Zap1 (UniProt P47043) (assay: PBM E-score (8-mer binding enrichment) (E-score (-0.5 to 0.5)); higher = stronger / more preferred TF binding). Settings: protein concentration: 200 nM; construct: GST-full length.
T1 sequence: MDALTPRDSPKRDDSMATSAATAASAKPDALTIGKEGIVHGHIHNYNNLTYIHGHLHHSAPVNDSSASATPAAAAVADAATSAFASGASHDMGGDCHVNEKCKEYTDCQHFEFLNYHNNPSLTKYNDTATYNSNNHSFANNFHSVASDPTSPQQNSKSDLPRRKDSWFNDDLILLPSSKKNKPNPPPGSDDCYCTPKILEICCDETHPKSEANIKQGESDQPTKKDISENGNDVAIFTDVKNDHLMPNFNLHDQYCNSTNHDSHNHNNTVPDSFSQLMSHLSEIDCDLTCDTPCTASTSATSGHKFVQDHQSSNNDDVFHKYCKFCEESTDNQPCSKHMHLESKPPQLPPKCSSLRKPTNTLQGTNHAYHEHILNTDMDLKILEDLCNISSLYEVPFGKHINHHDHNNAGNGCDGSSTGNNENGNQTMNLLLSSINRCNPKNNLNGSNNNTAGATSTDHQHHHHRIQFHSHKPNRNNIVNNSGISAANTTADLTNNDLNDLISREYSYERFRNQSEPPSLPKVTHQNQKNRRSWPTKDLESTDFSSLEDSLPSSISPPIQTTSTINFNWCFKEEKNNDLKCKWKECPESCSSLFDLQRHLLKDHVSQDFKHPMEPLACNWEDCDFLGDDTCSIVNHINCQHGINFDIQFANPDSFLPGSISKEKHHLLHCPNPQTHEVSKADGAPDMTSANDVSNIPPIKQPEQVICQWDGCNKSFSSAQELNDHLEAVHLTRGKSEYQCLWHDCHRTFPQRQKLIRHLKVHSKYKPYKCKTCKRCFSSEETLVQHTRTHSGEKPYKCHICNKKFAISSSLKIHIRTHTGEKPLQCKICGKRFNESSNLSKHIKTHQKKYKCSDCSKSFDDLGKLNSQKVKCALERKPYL
In short: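 Yeast transcription factors carrying a GST tag, as full-length proteins or DNA-binding domains, were produced by PURExpress in vitro transcription/translation. About 100-200 nM protein was applied to universal all-10-mer Agilent arrays, double-stranded by primer extension on fresh or once-stripped slides. Bound protein was detected with fluorescent anti-GST, and scans were normalised with masliner. The Universal PBM Analysis Suite gave each ungapped eight-base word, pooled with its reverse complement, an E-score, a modified Wilcoxon-Mann-Whitney statistic.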

| Sequence | PBM E-score |
| --- | --- |
| TACCTAGA | 0.163 |
| CGGCGCAG | -0.253 |
| AATGACTA | -0.136 |
| ACCCTCGC | 0.267 |
| GACCTTGC | 0.133 |
| CCTTTAAG | 0.237 |
| CATACCCA | 0.221 |
| CGACAACC | 0.339 |
| GTTAGGAA | 0.168 |
| ACATTCGT | -0.0131 |
| GGGGGTAC | 0.186 |
| ACTTCTCT | -0.0321 |
| CTGTACTA | 0.0369 |
| AACAACAC | 0.151 |
| TAGGGTAA | 0.396 |
| ATTGACTC | 0.049 |
| AGAGCTAC | -0.184 |
| AAAGGGGA | -0.127 |
| CTAACCAA | 0.262 |
| GGTGGTGA | 0.23 |
| AACCTCTG | 0.306 |
| CGAACACA | 0.085 |

| Sequence | PBM E-score |
| --- | --- |
| CCGATCGG | 0.13 |
| CGCAACCC | 0.379 |
| CGCTCTCC | -0.119 |
| ACCCCACC | 0.419 |
| ACCTCTAG | 0.411 |
| ATGACCAC | 0.289 |
| GCCCTGAA | 0.0835 |
| ACCCCTTG | 0.279 |
| GCTTCCGA | -0.0201 |
| GCCCACAC | -0.102 |
| TCGGGTCA | 0.233 |
| CCAGAGTC | 0.0266 |
| CTAATGCA | 0.132 |
| AGGGTGAT | 0.427 |
| CAGATTAA | 0.118 |
| GACAAACC | 0.124 |
| AAAGGGGC | -0.00977 |
| GAGTAAGC | -0.221 |
| ACGCGATC | -0.143 |
| ACCCAGCA | 0.0307 |
| GAAAAGAC | 0.0296 |
| CCTGGTTA | 0.306 |

| Sequence | PBM E-score |
| --- | --- |
| AGAACCAT | 0.184 |
| AAGGTCTC | 0.162 |
| GTTATAAC | 0.401 |
| CTAACCTC | 0.305 |
| GAGTGACC | 0.239 |
| AGTTGTGA | 0.193 |
| CGCCCTAG | -0.00248 |
| CCTAGCAA | 0.0808 |
| GAAACCAC | 0.116 |
| ACGGTTAT | 0.414 |
| AACCTGAA | 0.144 |
| ACCCACCC | 0.373 |
| CCTCCCAG | -0.291 |
| TACTATAA | 0.249 |
| CCTGTGAG | 0.133 |
| ACCCCTTA | 0.344 |
| CCCCACCG | 0.163 |
| CCCCCACC | -0.378 |
| AAAGGTCC | 0.245 |
| AAGAGCAG | -0.247 |
| AAGGTAAA | 0.187 |
| GAGCTAGC | -0.179 |

| Sequence | PBM E-score |
| --- | --- |
| CTGTTACC | 0.248 |
| ATGTAACA | 0.153 |
| ACCTTGAT | 0.325 |
| ATCTCGTA | -0.0363 |
| CGTCAGTC | -0.206 |
| AACCCACA | 0.331 |
| AACCTCTA | 0.351 |
| ACGGGTAC | 0.231 |
| ACCTCTAT | 0.293 |
| CTGTAAAC | 0.16 |
| AAGGTAAG | 0.0248 |
| CATAACAG | -0.0694 |
| GTGGGTAA | 0.0319 |
| CTCCTTCA | -0.168 |
| AACCCTTG | 0.444 |
| GGTTAAAC | 0.356 |
| CGATAACC | 0.46 |
| CAAGGGCA | -0.182 |
| CGGGGTTC | 0.168 |
| CAAGGTTA | 0.466 |

Reference: the supplement of paper PMC3334620
